Screens deposited in PubChem BioAssay by National Center for Advancing Translational Sciences (NCATS).
In the library only some 0.51% were active in any assay of this set; here they are far more common.
FMDV antiviral: Primary qHTS Assay for Foot and Mouth Disease Virus Antivirals against NCGC Sytravon and CBC Compound Libraries: Firefly Luciferase Signal | FMDV antiviral cell assay, firefly luciferase signal | Potency, µM (series often up to 57.5 µM), usual class: inhibitors | 120,000 compounds, 0.23% hits | AID 1745856, 2022; further: nearly all actives have a fitted effect of over 60% in size
FMDV RLuc: Primary qHTS Assay for Foot and Mouth Disease Virus Antivirals against NCGC Sytravon and CBC Compound Libraries: Renilla Luciferase Signal. FMDV replicon cells, Renilla luciferase signal. Potency, µM (highest dose often 57.5 µM), hits mostly inhibitors. 120,000 compounds, 0.32% hits. AID 1745857, 2022; further: nearly all actives have a fitted effect of over 55% in size
Hits are given with their value; - = inactive; ? = inconclusive; [ ] = dose if it differs, or a comment. The call rests on the fitted dose curve.

SMILES | FMDV antiviral | FMDV RLuc
O=C(NCC(c1cccs1)N1CCCCCC1)c1cc(=O)c2ccc(Br)cc2o1 (configuration not stated) | - | -
CC1=CCCC(C)(C)C1/C=C/C(C)=N\NC(=S)Nc1cccnc1 (configuration not stated) | - | -
O=C(Cc1c[nH]c2ccccc12)NCCc1ccc(Cl)cc1 | - | -
Cc1[nH]n(-c2ccc(F)cc2)c(=O)c1CCC(=O)Nc1ccc(C#N)cc1 | - | -
COc1ccc(-c2nn3c(-c4ccc(C(C)(C)C)cc4)nnc3s2)cc1OC | - | -
COc1ccc(CNC(=O)c2nccnc2N)cc1OC | - | -
Cc1cccc(Oc2ccc(NC(=O)c3ccc4c(c3)NC(=O)CS4)cc2)c1 | ? | 22.4µM
CCN(CC)C(CN)c1ccco1 (configuration not stated) | - | -
COc1ccc(NC(=O)c2ccc3c(c2)NC(=O)CS3)cn1 | - | -
O=C(Nc1nc(-c2cc3ccccc3oc2=O)cs1)c1ccc(Cl)cc1 | - | -
COc1ccc(CCNc2ncnc3onc(C)c23)c(OC)c1 | ? | 0.891µM
O=C(Nc1nc(-c2ccc(Cl)cc2)cs1)C1CCN(C(=O)c2ccoc2)CC1 | ? | 10µM
Cc1oc(-c2ccccc2)nc1CC(=O)NC(C)C(C)C (configuration not stated) | - | -
Nc1nccnc1C(=O)NCc1ccnc(OCc2ccccc2)c1 | 22.4µM | 10µM
CCCCOc1ccc(C(=O)NCCS(=O)(=O)N2CCN(c3ccc(F)cc3)CC2)cc1 | - | -
CCCCOc1ccc(C(=O)Nc2ccc3c(c2)N(C(C)=O)CCC3)cc1 | 1.26µM | -
Brc1ccc(CN2CCc3nc(N4CCN(c5ncccn5)CC4)ncc3C2)cc1 | - | ?
Cc1ccc(CNCc2ccc(C)s2)cc1 | - | -
COc1cc(C)ccc1Oc1ccc(NC(=O)c2ccc3c(c2)NC(=O)CS3)cn1 | ? | 25.1µM
Cc1nc(C)c(-c2ccc(SCC(=O)Nc3ccc(F)c(F)c3)nn2)s1 | ? | 7.94µM
COc1ccc(C(Nc2ccccn2)c2c(NC(=O)c3ccccc3)sc(C)c2C)cc1OC (configuration not stated) | - | -
CCOC(=O)CS(=O)(=O)c1nc(-c2ccc(F)cc2)cc(C(F)(F)F)n1 | ? | 28.2µM
Cc1c(C(=O)OC2CCCCCC2)[nH]c2c1C(=O)CC(c1ccccc1)C2 (configuration not stated) | - | -
COc1ccc(OC)c(/C=C/C(=O)NC(C)(C)C)c1 | - | -
Cc1ncc(-c2ccc(C)c(S(=O)(=O)N3CCN(c4ccccc4F)CC3)c2)o1 | - | -
SMILES | FMDV antiviral | FMDV RLuc
CCCNc1ncnc2onc(C)c12 | - | -
CCOc1ccc(C(=O)c2ccc(Cl)cc2)cc1 | - | -
CCOc1ccc(-c2cc(C(=O)O)c3ccccc3n2)cc1OCC | - | 20µM
CCOc1cc(C2CC(=O)N3CN(c4ccccc4)CSC3=C2C#N)cc(Br)c1O (configuration not stated) | - | -
CC(C)c1ccc(NC(=O)c2ccc3c(c2)CCN3S(=O)(=O)c2ccccc2)cc1 | - | -
Cc1cc(/C=C/C(=O)c2ccccc2F)cc(C)c1O | - | -
COc1cc(OC)c(NC(=O)NCc2ccc3c(c2)CCN3C(C)=O)cc1Cl | - | -
COc1ccc(Cl)cc1-n1c(/C=C/c2cccc3ccccc23)nc2ccccc2c1=O | - | -
Cc1cnc(C(=O)NCC(O)c2ccccc2C(F)(F)F)cn1 (configuration not stated) | - | -
CCc1ccccc1NC(=O)Cn1cnc2c(cnn2-c2cc(Cl)ccc2C)c1=O | - | -
CC(OC(=O)c1nn(C)c(=O)c2ccccc12)C(=O)N1CC(=O)Nc2ccccc21 (configuration not stated) | - | -
O=C(Nc1ccc(N2CCN(Cc3ccccc3)CC2)cc1)c1cnc2ccccc2n1 | ? | 7.9µM
CCN(Cc1ccc(OC)cc1)Cc1cc(=O)oc2ccc(C)cc12 | - | -
C=CCOc1cccc(NC(=O)c2ccncc2)c1 | - | -
Cc1cc(C)c([N+](=O)[O-])cc1[N+](=O)[O-] | - | -
CCCCNC(=O)CCc1c(C)nc2cc(-c3ccccc3)nn2c1C | 1.78µM | -
CCCn1c(N(C)Cc2ccccc2)nc2c1c(=O)n(C)c(=O)n2C | 14.1µM | ?
CCc1cc2c(C)cc(=O)oc2cc1OCC(=O)c1ccccc1 | - | -
O=C(Cn1c(=O)oc2cc(S(=O)(=O)N3CCCCC3)ccc21)NCc1ccc(F)cc1 | - | -
COc1ccc(OC)c(-c2cc3ccc(OCC#N)cc3oc2=O)c1 | - | -
COc1cc(-c2nc(-c3ccc(Br)cc3)no2)cc(OC)c1OC | 0.4µM | -
COc1ccc(Cn2c(C(=O)O)c(CNCc3ccccc3F)c3ccc(OC)cc32)cc1 | 35µM | -
COc1cccc(-c2nc(SCc3cc(=O)n4c5c(sc4n3)CCCC5)n[nH]2)c1 | - | -
CC(C)NS(=O)(=O)c1ccc(C(=O)NCc2ccc(-c3nc4ccccc4s3)o2)cc1 | - | -
CCC(C)NC(=O)N(C)C1CCN(c2ccc(Cl)cc2)CC1 (configuration not stated) | ? | 12.6µM
SMILES | FMDV antiviral | FMDV RLuc
CCc1nc2ccccc2n1CCCCOc1ccccc1C | 11.2µM | ?
CCS(=O)(=O)c1ncc(N(Cc2ccccc2)Cc2ccco2)c(C(=O)Nc2cccc(Cl)c2C)n1 | - | -
CC(=O)Nc1ccc2nc(-c3ccccc3)oc2c1 | - | -
Cc1nc(C)c(-c2ccc(SCC(=O)Nc3ccc(Br)cc3)nn2)s1 | ? | 2.82µM
Cc1ccccc1-n1nc(CO)c(C(=O)NCC(c2ccccc2)c2ccccc2)n1 | ? | 8.91µM
COc1ccccc1N1C(=O)C(Cc2ccccc2)N=C1N1CCN(C)CC1 (configuration not stated) | - | -
O[C@@H](COc1cccc2ncccc12)CN1CCN(C2c3ccccc3[C@@H]3[C@H](c4ccccc42)C3(F)F)CC1 (some centres not stated) | -[11.5 µM] | 25.1µM
CCCc1nc2nc(C)cc(Nc3c(C)cc(C)cc3C)n2n1 | - | -
CC(Sc1n[nH]c(-c2cccs2)n1)C(=O)Nc1ccc(F)cc1 (configuration not stated) | - | -
Cc1ccc(CN2C3=NCCCN3c3ccccc32)cc1 | - | -
Cc1ccc(C)c(N2CCN(C(=O)Cn3c(C)c4cnn(-c5ccccc5)c(=O)c4c3C)CC2)c1 | 25.1µM | 22.4µM
Cn1c(SCc2nc(-c3ccc(C(F)(F)F)cc3)no2)nc2ccsc2c1=O | 22µM | 18µM
COc1ccccc1CNC(=O)Cn1c(=O)ccc2cc(S(=O)(=O)N3CCC(C)CC3)ccc21 | - | -
N#Cc1ccc(OCc2cccc3cccnc23)cc1 | - | -
COc1ccc(NC(=O)c2ccc(NC(=O)N3CCSc4ncccc43)cc2)cc1 | - | -
CC(C)(C)c1cc(C(C)(C)C)c2oc(=O)c(-c3nc4ccccc4[nH]3)cc2c1 | - | -
Cc1nc(C)c(-c2ccc(SCC(=O)Nc3ccc(C)c(F)c3)nn2)s1 | - | -
O=C(CSc1nnnn1C1CC1)N1CCCC1c1ccc2c(c1)OCCO2 (configuration not stated) | - | -
CN(Cc1cccc(F)c1)C(=O)Cn1c(=O)c2c(ncn2C)n(C)c1=O | - | -
O=C(O)c1ccc(C2SCCCS2)cc1 | - | -[1.06 µM]
O=C(Nc1nc(-c2cccc3ccccc23)cs1)c1cccs1 | 12.6µM | ?
Cc1cc(C)nc(NS(=O)(=O)c2ccc(NC(=O)c3nc(SC(C)C)ncc3Cl)cc2)n1 | - | 11.2µM
